# Compounds with a hit are over-represented: about 1.4% of the library has one in this group of screens.
# PKM2 act – qHTS Assay for Activators of Human Muscle isoform 2 Pyruvate Kinase | Potency, µM (titrated, usually from 57.5 µM), actives largely listed as activators | 260,000 compounds, 0.34% hits | Pyruvate kinase PKM (Homo sapiens), P14618 | AID 1631, 2009 | purified PKM2, Kinase-Glo ATP luminescence, activation; response scale: 0% is enzyme alone, no compound; note: nearly all actives have a fitted effect of over 55% in size
#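 ATP formation by purified human PK-M2, quantified via coupled luciferase luminescence after 1 h at room temperature with 0.1 mM ADP and 0.5 mM PEP final.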
# LDHA block – qHTS assay for inhibitors of human lactate dehydrogenase; L-lactate dehydrogenase A chain (Homo sapiens), P00338; purified LDHA, NADH/diaphorase-resazurin fluorescence; active compounds read low; activity change, % (values are at about 110 or 230 µM); 480,000 compounds, 0.15% hits; in the data active = activity change below about -30%; inconclusive = mostly about -25% to -30%
#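 Human LDH5 (2 nM) was incubated with 0.06 mM NADH and 0.2 mM pyruvate for 5 min at room temperature in Tris pH 7.4. Remaining NADH was coupled through diaphorase/resazurin, and resorufin fluorescence was read at 0 and 20 min.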
# TrxR1 inh – qHTS Assay for Inhibitors of Mammalian Selenoprotein Thioredoxin Reductase 1 (TrxR1): qHTS | Thioredoxin reductase 1, cytoplasmic (Rattus norvegicus), O89049 | recombinant rTrxR1, NADPH fluorescence consumption, selenite substrate | Potency, µM (series often up to 114 µM), hits mostly inhibitors | 390,000 compounds, 1% hits; note: nearly all actives have a fitted effect of over 65% in size
#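 Rat TrxR1 (90 nM in the dispensed reagent) was pre-reduced with 400 uM NADPH for 5 min at room temperature, then incubated with compound for 15 min. After 400 uM selenite was added, NADPH fluorescence (Ex 340/Em 450 nm) was followed for 8 min.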
# IDH1 R132H inh – qHTS for Inhibitors of mutant isocitrate dehydrogenase 1 (IDH1): qHTS. 390,000 compounds, 0.093% hits. IDH1-R132H enzyme, NADPH consumption, diaphorase/resazurin fluorescence. Potency, µM (top dose mostly 76.6 µM), usual class: inhibitors. AID 602179, 2012. Isocitrate dehydrogenase [NADP] cytoplasmic (Homo sapiens), O75874; note: nearly all actives have a fitted effect of over 65% in size
#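 IDH1-R132H (0.5 ug/mL) preincubated 30 min with compound, then NADPH (0.016 mM) and alpha-KG (2 mM) added; 80 min at RT, pH 7.5. Remaining NADPH coupled via diaphorase/resazurin to fluorescence (540/590 nm); concentration-response curves normalized to no-enzyme control.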
# GLS inh – qHTS for Inhibitors of Glutaminase (GLS) | GLS enzymatic activity, qHTS titration | 410,000 compounds, 0.21% hits | Potency, µM (series often up to 45.5 µM), hits mostly inhibitors
# Target sequence (O94925 whole entry, looked up): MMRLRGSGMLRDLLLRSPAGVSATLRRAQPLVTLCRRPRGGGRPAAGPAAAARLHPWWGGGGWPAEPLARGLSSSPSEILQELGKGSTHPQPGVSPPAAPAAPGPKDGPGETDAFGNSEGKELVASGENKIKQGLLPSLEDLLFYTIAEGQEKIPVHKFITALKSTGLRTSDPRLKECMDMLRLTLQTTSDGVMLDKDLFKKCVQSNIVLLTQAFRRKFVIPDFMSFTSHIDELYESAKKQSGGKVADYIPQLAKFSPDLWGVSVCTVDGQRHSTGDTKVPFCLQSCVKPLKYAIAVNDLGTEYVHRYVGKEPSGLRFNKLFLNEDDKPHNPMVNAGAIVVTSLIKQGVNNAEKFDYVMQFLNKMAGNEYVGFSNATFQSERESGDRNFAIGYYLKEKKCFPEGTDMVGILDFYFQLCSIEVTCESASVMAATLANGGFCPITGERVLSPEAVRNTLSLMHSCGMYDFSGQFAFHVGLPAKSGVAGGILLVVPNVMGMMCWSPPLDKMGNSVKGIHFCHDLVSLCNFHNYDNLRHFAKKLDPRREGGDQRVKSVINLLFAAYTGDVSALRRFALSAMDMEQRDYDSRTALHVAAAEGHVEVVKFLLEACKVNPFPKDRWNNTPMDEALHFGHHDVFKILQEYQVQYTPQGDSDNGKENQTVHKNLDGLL
#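 Compounds were pin-transferred onto hKGA, after which L-glutamine (1 mM solution) and a detection mix of glutamate oxidase, HRP and Amplex Red were added. Initial and 30 min RT fluorescence reads were collected.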
# TrxR1 substrate – qHTS Assay for Substrates of Mammalian Selenoprotein Thioredoxin Reductase 1 (TrxR1): qHTS; Thioredoxin reductase 1, cytoplasmic (Rattus norvegicus), O89049; purified TrxR1 substrate turnover, NADPH consumption readout; Potency, µM (series often up to 114 µM); 390,000 compounds, 0.01% hits; AID 588456, 2011; note: nearly all actives have a fitted effect of over 50% in size
#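 Rat TrxR1, dispensed at 90 nM, was prereduced with 400 uM NADPH (final) for 5 min at ~22 deg C, then incubated with compound 15 min before 400 uM selenite. A first-read NADPH fluorescence drop versus no-compound background flagged substrates.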
# A number is an active result; - = inactive; ? = inconclusive; . = no result shown; [ ] = another dose, or the depositor's remark. Unless noted, calls come from the whole dose curve; as a rule, active = well fitted curve in the direction sought with a large enough effect; inconclusive = small, poorly fitted or top-dose-only effect, or another doubt; inactive = no such curve, though single readings can be large; an effect the other way counts as inactive or inconclusive.
SMILES,PKM2 act,LDHA block,TrxR1 inh,IDH1 R132H inh,GLS inh,TrxR1 substrate
CC(=O)Oc1ccc(S(=O)(=O)c2ccc(OC(C)=O)cc2)cc1,14µM,-,-,?,-,-
CCC(=O)OCCNc1cc(Sc2nccn2C)c2nonc2c1[N+](=O)[O-],?,-,0.28µM,-,-,-
Cc1cc(C2C(C#N)=C(N)SC(N)=C2C#N)c(C)s1,-,-,32µM,-,-,-
CC(=O)c1ccc(NS(=O)(=O)c2ccc3ccccc3c2)cc1,-,-,-,-,-,-
CCCCNC(C(=O)Nc1ccc([N+](=O)[O-])cc1Br)c1ccccc1 (stereo not given),-,-31.5,-,-,-,-
CCOc1ccc(C2/C(=C(/O)c3ccc(F)cc3)C(=O)C(=O)N2CCCN(C)C)cc1 (stereo not given),-,-,-,-,-,-
O=C(NCCc1ccccc1)c1ccc2nc(-c3ccco3)c(-c3ccco3)nc2c1,-,-,3.2µM,-,-,-
CCN(CC)c1ccc(/C=N/NC(=S)NC)c(O)c1,-,-,-,-,-,-
COc1ccc2ccc(O)c(CN(C)CC(=O)Nc3ccccc3C(F)(F)F)c2c1,.,-,8.91µM,-,-,-
Nc1nccnc1C(=O)NCCc1ccccc1C(F)(F)F,.,-,.,.,.,.
COc1ccnc2c1c(=O)n(Cc1ccc(Cl)cc1)c(=O)n2C,-,-,-,-,?,-
CN1CCN(c2oc(COc3ccc(Cl)cc3Cl)nc2C#N)CC1,.,-,.,.,.,.
CCCNC(=O)C(C)OC(=O)c1cc2ccc(OC)cc2nc1C (stereo not given),.,-,.,.,.,.
Cc1ccc(S(=O)(=O)CNC(=S)c2cccc(Cl)c2)cc1,-,-,14.1µM,-,-,-
COc1cccc(CNC(=O)C2CCN(S(=O)(=O)c3ccc4c(c3)OCCO4)CC2)c1,11µM,-,-,-,-,-
O=S(=O)(NCC1CCN(c2ccc(S(=O)(=O)N3CCOCC3)cc2)CC1)c1ccccc1,-,-,-,-,-,-
CC1(C)Cc2c(sc3[nH]c(=S)n(Cc4ccco4)c(=O)c23)CO1,-,-,50µM,-,-,-
O=C(c1ccccc1)n1c(=O)c(F)cn(COCCBr)c1=O,-[11.5 µM],-,45µM,-,-,-
CSCc1ccc(C(=O)N2CCN(C(c3ccc(F)cc3)c3ccc(F)cc3)CC2)o1,.,-,.,.,.,.
CCOc1ccc(-c2nnc(SCC(=O)Nc3cccc(C#N)c3)o2)cc1,.,-,35µM,-,-,-
Cc1cnc(C(=O)Oc2ccc(C#N)cc2)cn1,.,-,.,.,.,.
CCN1CCN(CC(=O)N/N=C/c2cc(Br)cs2)CC1,-,-30,-[2.29 µM],-,-,-
Cc1ccc(OCC(=O)N/N=C/C=C/c2ccco2)cc1C,-,-,40µM,-,-,-
O=C(N/N=C/c1ccc(N2CCOCC2)o1)c1ccccc1[N+](=O)[O-],?,-,8.91µM,-,-,-
CN(C)C(=O)NC1c2ccccc2-c2ccccc21,.,-,-,-,-,-
SMILES,PKM2 act,LDHA block,TrxR1 inh,IDH1 R132H inh,GLS inh,TrxR1 substrate
CCn1nc(C(=O)Nc2nc(-c3ccc(NC(C)=O)cc3)cs2)c2ccccc2c1=O,.,-30.9,.,.,.,.
Cc1ccc(-c2nc3cnccn3c2Nc2ccccc2)o1,-,-,39.8µM,-,-,-
O=C1CCSC2(C(=O)N(Cc3ccc(F)cc3)c3ccccc32)N1c1ccccc1 (stereo not given),.,-,-,?,-,-
Cc1ccc(CNC(=O)c2cc3c(=O)n(C)c4ccccc4c3n2C)o1,?,-,?,-,-,-
COc1ccccc1-c1n[nH]c(=S)n1Cc1ccco1,-,.,.,.,.,.
CC1CS(=O)(=O)N(c2ccc(S(=O)(=O)NCc3cccnc3)cc2)C1=O (stereo not given),.,-,.,.,.,.
COc1cccc(C2=NS(=O)(=O)N(C)C(C(=O)NCC(C)C)=C2)c1,.,-,.,.,.,.
CCCN1C(=O)c2ccccc2NC1c1ccc(OC)c(COc2ccc([N+](=O)[O-])c(C)c2)c1 (stereo not given),.,-58.9,-,.,.,-
CCc1ccc(CN(C)C(=O)NC(c2ccc3c(c2)OCCCO3)C(C)C)cc1 (stereo not given),.,-,.,.,.,.
CN(C)C(=O)c1ccc(NC(=O)c2ccccc2CSc2nc3ccccc3o2)cc1,.,-,.,.,.,.
C/C=C(\C)C(=O)OC1CC(C)(C)C[C@H]2C3=CC[C@@H]4[C@@]5(C)CCC(O[C@@H]6O[C@@H](C(=O)O)[C@@H](O)C(O[C@@H]7OC[C@H](O)[C@@H](O)[C@@H]7O[C@@H]7OC(CO)C(O)[C@@H](O)[C@@H]7O)C6O[C@@H]6OC(CO)C(O)C(O)C6O)[C@@](C)(CO)[C@@H]5CC[C@]4(C)[C@]3(C)CC(O)[C@@]12CO (stereo not given in full),.,-,-,-,13µM,-
COc1ccc(/C=C2\C(=O)ON=C2c2ccccc2)cc1,.,-31.8,14.1µM,-,-,-
CC(Oc1ccccc1)C(=O)N[C@@H]1C(=O)N2[C@@H]1SC(C)(C)[C@@H]2C(=O)OCc1ccccc1 (stereo not given in full),.,.,50.1µM,.,.,-
CCOc1ccc(-c2nnc(SCC(=O)Nc3cccc(Cl)c3C)o2)cc1,.,-,-,.,-,-
Oc1ccc(Cl)cc1C=NCc1ccc(Cl)cc1,.,-,.,.,.,.
O=C(Nc1nnc(-c2cccs2)o1)c1cccc(Oc2ccccc2)c1,-,-33,-,-,-,-
Cc1ccc(NC(=O)CSC2=NC(C)(C)N=C2c2ccc(Cl)cc2)cc1C,.,-,.,.,.,.
O=C1NC(=S)NC1=Cc1ccco1,.,-,7.94µM,-,?,-
O=C(Nc1cccc(C(=O)Nc2ccc(S(=O)(=O)O)c3cc(S(=O)(=O)O)cc(S(=O)(=O)O)c23)c1)Nc1cccc(C(=O)Nc2ccc(S(=O)(=O)O)c3cc(S(=O)(=O)O)cc(S(=O)(=O)O)c23)c1,.,-112,?,.,.,-
C#CC[N+](C)(CC#CC=C)Cc1ccccc1 (stereo not given),.,-,.,.,.,.
C=CCOc1ccc(C2/C(=C(\O)c3ccc(F)cc3)C(=O)C(=O)N2CCCN(C)C)cc1 (stereo not given),-,-,35µM,-,-,-
O=C(/C(Cl)=C/NCc1ccccn1)C(F)(F)F,.,-,.,.,.,.
CCOC(=O)COc1c(Cl)cc(/C=C2\N=C(C)OC2=O)cc1OC,.,-,14.1µM,-,?,-
CCN(CC)C(=O)COC(=O)c1ccc(O)cc1,-,-,-,-,-,-
Cc1ccc2nc(SCC(=O)c3cc(C)n(C)c3C)[nH]c2c1,-,-,-,-,-,-
O=C(Oc1ccc(N(C(=O)c2ccncc2)S(=O)(=O)c2ccc(F)cc2)cc1)c1ccncc1,-,-,35µM,-,-,?
CCOC(=O)C1=C(O)/C(=C/c2ccc(OCC(=O)O)c(OCC)c2)SC1=Nc1ccc(C)cc1,-,-,-,?,-,-
Oc1c(Br)cc(Cl)cc1C=Nc1ccc(N2CCOCC2)cc1,-,-,-,-,12.6µM,-
COCCNC(=S)NCc1cccc(CNC(=S)NCCOC)c1,.,-,.,.,.,.
